Source: PubChem BioAssay AID2284141 (EPA ToxCast)
Inconclusive results are not listed. Active and inactive are the calls of the source. The calls were made as follows: active = hit-call score of the fitted dose curve at least 0.9, where 1 is the maximum; inconclusive = response in the unintended direction; inactive = score below 0.9.

The compounds below were run against hamster Adenylyl Cyclase, Adcy5 (gene 64532) (UniProt Q04400) (assay: ERF_FR_ENZ_rACFSK_Antagonist: Eurofins (ERF) Enzymatic LeadHunter Assay for hamster Adenylyl Cyclase Antagonism).
Sequence of hamster Adenylyl Cyclase, Adcy5 (gene 64532) (Q04400 whole entry, looked up): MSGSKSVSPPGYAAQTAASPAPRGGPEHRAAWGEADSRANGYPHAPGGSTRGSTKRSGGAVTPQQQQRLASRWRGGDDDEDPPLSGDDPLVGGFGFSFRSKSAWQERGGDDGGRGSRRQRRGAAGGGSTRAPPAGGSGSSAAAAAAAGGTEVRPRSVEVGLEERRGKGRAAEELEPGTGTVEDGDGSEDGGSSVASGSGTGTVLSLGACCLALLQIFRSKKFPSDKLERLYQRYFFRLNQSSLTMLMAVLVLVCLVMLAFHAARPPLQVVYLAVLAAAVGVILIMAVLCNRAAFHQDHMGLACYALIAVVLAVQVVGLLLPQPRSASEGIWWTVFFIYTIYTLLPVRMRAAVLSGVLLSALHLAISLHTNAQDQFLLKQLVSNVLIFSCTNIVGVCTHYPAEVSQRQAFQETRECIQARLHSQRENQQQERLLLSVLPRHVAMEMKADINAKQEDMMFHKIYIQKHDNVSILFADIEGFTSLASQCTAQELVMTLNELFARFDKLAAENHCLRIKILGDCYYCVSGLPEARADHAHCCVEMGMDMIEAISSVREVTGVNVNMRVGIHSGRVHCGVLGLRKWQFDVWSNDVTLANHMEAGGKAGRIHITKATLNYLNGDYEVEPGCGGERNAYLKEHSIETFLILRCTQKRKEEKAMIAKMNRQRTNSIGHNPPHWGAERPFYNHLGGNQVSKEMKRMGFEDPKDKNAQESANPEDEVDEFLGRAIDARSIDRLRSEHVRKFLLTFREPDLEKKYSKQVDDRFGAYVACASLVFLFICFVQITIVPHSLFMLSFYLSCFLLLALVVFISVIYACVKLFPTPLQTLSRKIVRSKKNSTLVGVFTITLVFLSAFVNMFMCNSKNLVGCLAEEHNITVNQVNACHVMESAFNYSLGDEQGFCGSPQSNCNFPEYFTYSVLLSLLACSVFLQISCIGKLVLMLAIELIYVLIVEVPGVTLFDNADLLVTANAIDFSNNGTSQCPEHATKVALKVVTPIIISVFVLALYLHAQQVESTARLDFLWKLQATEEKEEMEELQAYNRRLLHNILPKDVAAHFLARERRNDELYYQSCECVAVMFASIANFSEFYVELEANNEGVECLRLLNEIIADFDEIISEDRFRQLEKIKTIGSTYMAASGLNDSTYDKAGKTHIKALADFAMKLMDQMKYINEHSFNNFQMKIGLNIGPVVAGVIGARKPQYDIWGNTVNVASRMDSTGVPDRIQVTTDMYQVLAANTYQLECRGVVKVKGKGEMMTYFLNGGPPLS
Protocol: ERF_FR_ENZ_rACFSK_Antagonist is a biochemical, single-readout assay that uses extracted gene-proteins in a cell-free assay. Measurements were taken 0.16 hour after chemical dosing in a 96-well plate. See Adenylyl Cyclase Hamster Enzymatic Antagonist Assay, Cerep.ERF_FR_ENZ_rACFSK_Antagonist is an assay component calculated from the ERF_FR_ENZ_rACFSK assay. It is designed to measure enzyme activity using a type of enzyme reporter as detected by fluorescence intensity with HTRF technology.Data from the assay component ERF_FR_ENZ_rACFSK_Antagonist was analyzed at the assay endpoint, ERF_FR_ENZ_rACFSK_Antagonist, in the positive analysis fitting direction relative to DMSO as the negative control and baseline of activity. Using a type of enzyme reporter, loss-of-signal activity can be used to understand changes in binding as they relate to gene ADCY5. To generalize the intended target to other relatable targets, this assay endpoint is annotated to the gpcr intended target family, where the subfamily is adenylyl cyclase.
Hamster cells are incubated for 10 minutes at room temprature. Test Sample Requirements: Minimum for 1) Screen: 60 ul of 10 mM stock -OR- 1 mg (pre-weighed) for 10 uM final testing. 2) Dose Response: 90 ul of 10 mM stock -OR- 1 mg (pre-weighed) for a top concentration at 10 uM.
`COc1cc(CCC(=O)CC(=O)CCc2ccc(O)c(OC)c2)ccc1O` was tested, and the outcome was “inactive”.
In the case of `O=C(/C=C/c1ccc(O)cc1)CC(=O)/C=C/c1ccc(O)cc1`, the outcome is reported as “inactive”.
For `COc1cccc2c1C(=O)c1c(O)c3c(c(O)c1C2=O)C[C@@](O)(C(=O)CO)C[C@@H]3O[C@H]1C[C@H](N)[C@H](O)[C@H](C)O1`, the AC50 was 2.6 µM (active).
